Drawing on PubChem BioAssay (Tox21), this text covers Potency, viability change, negative = cytotoxic and activity change, negative = cytotoxicity for 48 compounds.

SMILES strings stand for the structures. Results filed as inconclusive are left out. Where a call stands in place of a potency, no number is given. Unmarked numbers belong to inactive results. The source made the active and inactive calls. The call rests on the fitted dose curve; in most records, active means well fitted cell-killing curve with a large enough effect in the repeat runs; inconclusive means weak or mixed curves, or effect the other way; inactive means flat fitted curve, though single readings scatter.

Test [1] in a line: cAMP Responsive Elements (CRE) small molecule antagonists, cell-based qHTS assay: qHTS cell viability counter screen (AID 2060913). Further: nearly all actives have a fitted effect of over 40% in size. In a few lines:
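CRE-bla HEK293T cells were seeded in assay medium with 10% dialyzed FBS, incubated 18 hrs at 37 C, then exposed to compounds plus 0.25 uM final NKH477 for 3 hrs. Viability was read by CellTiter-Glo luminescence after 30 min, in the same wells.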

The nature of test [2]: cAMP Responsive Elements (CRE) small molecule agonists, cell-based qHTS assay: qHTS cell viability counter screen (AID 2060914). Further: nearly all actives have a fitted effect of over 50% in size. In a few lines: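 HEK 293T CRE-bla; DMEM + 10% dialyzed FBS, 25 mM HEPES; 18 h pre-incubation; compound 3 h, 37 °C/5% CO2; CellTiter-Glo added after reporter read; luminescence after 30 min RT.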
Potency means the concentration at half of the fitted maximal effect.

In the case of `NNc1ccc(C(=O)O)cc1`, the Potency entry in test [1] and in test [2] was “inactive” throughout.
Regarding `O=c1cccccc1O`, the Potency entry in test [1] and in test [2] was “inactive” in each case.
`CCCCCCCCCCCCCCCCCCCl`: the viability change, negative = cytotoxic in test [1] was -1.12% [at 8.39 µM]. Moreover, in test [2], the activity change, negative = cytotoxicity is -6.8% [at 8.39 µM].
Take `CCCC(C)C`: the Potency entry in test [1] and in test [2] was “inactive” in each case.
Consider `Nc1ccc(S(=O)(=O)Nc2ccc(Cl)nn2)cc1`, for which the Potency result in test [1] and in test [2] was “inactive” each time.
Consider `Nc1ccc(Oc2ccc(Cl)cc2)cc1`, for which the Potency entry in test [1] and in test [2] was “inactive” throughout.
As for `CCCCCCCCCCCCCCCS(=O)(=O)Oc1ccccc1`, the Potency entry in test [1] and in test [2] was “inactive” each time.
As to `CCC1=C(C)CN(C(=O)NCCc2ccc(S(=O)(=O)NC(=O)NC3CCC(C)CC3)cc2)C1=O` (stereo unspecified), the Potency entry in test [1] and in test [2] was “inactive” each time.
Regarding `CSC(=O)c1cccc2nnsc12`, the Potency result in test [1] and in test [2] was “inactive” each time.
Regarding `CCCC(c1cc(C(C)(C)C)c(O)cc1C)c1cc(C(C)(C)C)c(O)cc1C`, the Potency in test [1] is 24.6 µM (active); in test [2] it was 31 µM (active).
Taken in the same sequence, the figures for `C=CC(C)(C)C` were “inactive” and “inactive”.
For `CCCCCCCCCCCCCC[n+]1ccccc1`, the Potency in test [1] is 48.6 µM (active); in test [2], 61.1 µM (active).
For `O=C(O)CCCc1c[nH]c2ccccc12`, in that order: “inactive” and “inactive”.
For `N#C[C@@H]1C[C@@H]2C[C@@H]2N1C(=O)[C@@H](N)C12CC3CC(CC(O)(C3)C1)C2`, in that order: “inactive” and “inactive”.
As for `CC(C)Oc1ccc2c(=O)c(-c3ccccc3)coc2c1`, the Potency entry in test [1] and in test [2] was “inactive” each time.
As to `CC(C)=CCl`, the Potency result in test [1] and in test [2] was “inactive” in each case.
Turning to `C=C1C[C@]23C[C@@]1(O)CC[C@H]2[C@@]12C=C[C@H](O)[C@@](C)(C(=O)O1)[C@H]2[C@@H]3C(=O)O`, the Potency entry in test [1] and in test [2] was “inactive” each time.
Turning to `CCCC(C)C(=O)OCC` (stereo unspecified), the Potency result in test [1] and in test [2] was “inactive” throughout.
For the compound `COc1nc(C)nc(N)n1`, the Potency entry in test [1] and in test [2] was “inactive” in each case.
With `C=Cc1cccc(C)c1`, the Potency result in test [1] and in test [2] was “inactive” throughout.
For the compound `CCCCC(C=O)CC` (stereo unspecified), the Potency entry in test [1] and in test [2] was “inactive” each time.
On to `O=C(c1ccc(OCCN2CCCCC2)cc1)c1c(-c2ccc(O)cc2)sc2cc(O)ccc12`, for which the Potency entry in test [1] and in test [2] was “inactive” each time.
In the case of `CC/C=C\CCOC(=O)CCCCC`, the Potency result in test [1] and in test [2] was “inactive” throughout.
For `Clc1ccc2c(c1)Nc1ccccc1S2`, the Potency entry in test [1] and in test [2] was “inactive” throughout.
Consider `CC1(C)C(=O)C(C)(C)C1=O`, for which the Potency entry in test [1] and in test [2] was “inactive” in each case.
For the compound `COc1cc2c(cc1OC)[C@@H]1CC(=O)[C@@H](CC(C)C)CN1CC2`, the Potency result in test [1] and in test [2] was “inactive” throughout.
As to `Cc1cc(=O)oc2cc(O)ccc12`, the Potency result in test [1] and in test [2] was “inactive” in each case.
As to `c1ccc(OCCOc2ccccc2)cc1`, the Potency result in test [1] and in test [2] was “inactive” each time.
For the compound `N#[N+]c1ccc2c(S(=O)(=O)[O-])cccc2c1O`, the Potency entry in test [1] and in test [2] was “inactive” throughout.
With `CC(=O)OC/C=C(\C)CCC=C(C)C`, the Potency entry in test [1] and in test [2] was “inactive” in each case.
As to `CN1CCN(Cc2cc(-c3ccc4[nH]c(=O)oc4c3)co2)[C@@H](c2ccc(F)cc2)C1`, the Potency result in test [1] and in test [2] was “inactive” throughout.
`CCCCCC/C=C\CCCCCCCC(=O)O`: the Potency result in test [1] and in test [2] was “inactive” in each case.
For the compound `CC(=O)C1(C)CC2=C(CCCC2(C)C)CC1C` (stereo unspecified), the Potency entry in test [1] and in test [2] was “inactive” each time.
For the compound `CN(C)C(=O)C(CCN1CCC(O)(c2ccc(Cl)cc2)CC1)(c1ccccc1)c1ccccc1`, the Potency entry in test [1] and in test [2] was “inactive” in each case.
In the case of `COC(=O)c1ccccc1OC`, the Potency entry in test [1] and in test [2] was “inactive” throughout.
Consider `CC1CCC(C(C)(C)S)C(=O)C1` (stereo unspecified), for which the Potency result in test [1] and in test [2] was “inactive” in each case.
Turning to `Oc1cc(O)c(Cl)cc1Cl`, the Potency entry in test [1] and in test [2] was “inactive” each time.
Consider `C=CC(C)(O)CC/C=C(/C)CCC=C(C)C` (stereo unspecified), for which the Potency entry in test [1] and in test [2] was “inactive” in each case.
As to `Oc1cccc(-c2c3nc(c(-c4cccc(O)c4)c4ccc([nH]4)c(-c4cccc(O)c4)c4nc(c(-c5cccc(O)c5)c5ccc2[nH]5)CC4)C=C3)c1`, the Potency result in test [1] and in test [2] was “inactive” in each case.
For `CCCC(=O)c1ccccc1`, the Potency result in test [1] and in test [2] was “inactive” throughout.
As to `CC(C)(C)CC(C)(C)c1ccc(O)c(-n2nc3ccccc3n2)c1`, the Potency result in test [1] is “inactive”. Further, the Potency in test [2] is 9.69 µM (active).
Turning to `CC(C(=O)O)c1ccc(C(=O)c2ccccc2)s1` (stereo unspecified), the Potency result in test [1] and in test [2] was “inactive” throughout.
Consider `Cc1nc2sccn2c(=O)c1CCN1CCC(=C(c2ccc(F)cc2)c2ccc(F)cc2)CC1`, for which the Potency entry in test [1] and in test [2] was “inactive” each time.
In the case of `CC(C)C[C@H](NC(=O)CNC(=O)[C@H](Cc1ccc(O)cc1)NC(=O)[C@H](CO)NC(=O)[C@H](Cc1c[nH]c2ccccc12)NC(=O)[C@H](Cc1cnc[nH]1)NC(=O)[C@@H]1CCC(=O)N1)C(=O)N[C@@H](CCCN=C(N)N)C(=O)N1CCC[C@H]1C(=O)NCC(N)=O` (stereo in doubt), the Potency entry in test [1] and in test [2] was “inactive” each time.
Take `CC(C)(O)c1ccccc1`: the Potency result in test [1] and in test [2] was “inactive” throughout.
On to `Cc1occc(=O)c1OC(=O)C(C)C`, for which the Potency result in test [1] and in test [2] was “inactive” throughout.
`C=C(C)C(=O)OCCOP(=O)(O)O`: the Potency result in test [1] and in test [2] was “inactive” each time.
Take `Oc1ccccc1O`: the Potency result in test [1] and in test [2] was “inactive” each time.
